Test results published in PubChem BioAssay (NCI).
The panel holds about 79,000 compounds, 15% with a hit somewhere; the sample as a whole holds those more often. Active and inactive are the calls of the source. Cut-off read from the data, not from the text of the source: active = growth inhibition above about 70%; inactive = the rest.

Experiments:
[1] = NCI Yeast Anticancer Drug Screen. Data for the rad50 strain (AID 155);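 note: 0% = growth of vehicle-only cultures of the same strain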; settings: S. cerevisiae rad50 strain growth inhibition; at 50.0 µM; stronger effect = higher value
Method in brief: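 Inhibition values express reduced yeast growth in compound-treated cultures relative to vehicle-treated controls.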

[2] = NCI Yeast Anticancer Drug Screen. Data for the mec2-1 strain (AID 157); settings: S. cerevisiae mec2-1 strain, at 50.0 µM, stronger effect = higher value
Method in brief: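 Mutant yeast (mec2-1) grown with compound; growth inhibition relative to vehicle control reported.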

[3] = NCI Yeast Anticancer Drug Screen. Data for the sgs1 mgt1 strain (AID 161);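 note: 0% = growth of cultures given vehicle only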; settings: S. cerevisiae sgs1 mgt1 strain, at 50.0 µM, stronger effect = higher value
Method in brief: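 This yeast growth screen uses a strain with defined DNA-repair lesions; compound-treated growth is compared with vehicle-treated growth.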

[4] = NCI Yeast Anticancer Drug Screen. Data for the cln2 rad14 strain (AID 165);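 note: 0% = growth equal to vehicle treated cultures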; settings: S. cerevisiae cln2 rad14 strain, at 50.0 µM, stronger effect = higher value
Method in brief: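 Readout is yeast growth inhibition versus vehicle-treated controls, using a strain with cln2 and rad14 alterations exposed to compound.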

[5] = NCI Yeast Anticancer Drug Screen. Data for the bub3 strain (AID 167); settings: S. cerevisiae bub3 mutant strain, at 50.0 µM, stronger effect = higher value
Method in brief: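 Steps: expose the mutant yeast strain to compound; grow alongside vehicle-treated cultures; measure growth; express inhibition against the vehicle cultures.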

[6] = NCI Yeast Anticancer Drug Screen. Data for the mlh1 rad18 strain (AID 175); settings: S. cerevisiae mlh1 rad18 strain growth inhibition; at 50.0 µM; stronger effect = higher value
Method in brief: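 Genetically defined yeast (DNA repair-deficient) exposed to compounds; growth inhibition determined relative to vehicle.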

Measured: growth inhibition

Nc1nc2c(ncn2C2C=CC(CO)C2)c(=O)[nH]1 (stereo not drawn)
inactive: [1] 7.6% | [2] 12.5% | [3] 3.9% | [4] 10.4% | [5] -2.1% | [6] 4.25%

NC(=O)NC1CCCCCCC1
inactive: [1] 5.95% | [2] -14.9% | [3] 1.05% | [4] -7.45% | [5] 4.75% | [6] 0.3%

Cc1c([N+](=O)[O-])cc(C(C)(C)C)c(OC(=O)Nc2ccc(Cl)cc2)c1[N+](=O)[O-]
inactive: [1] 41.4% | [2] 63.7% | [3] 65.7% | [4] 52.2% | [5] 27.6% | [6] 69%

OC(CN(C1CCCCC1)C1CCCCC1)c1ccnc2c(Cl)cc(Cl)cc12 (stereo not drawn)
inactive: [1] -21.8% | [2] -1% | [3] 7.3% | [4] 0.6% | [5] -6.3% | [6] 18.4%

O=C(O)/C=C\c1cc2c(cc1[N+](=O)[O-])OCO2
inactive: [1] 0.4% | [2] -5.3% | [3] -4.2% | [4] -12.2% | [5] 14.6% | [6] -2.5%

COc1ccc2c(c1)C(Cc1ccc(Oc3cc(CC4c5cc(OC)ccc5CC[N+]4(C)C)ccc3OC)cc1)[N+](C)(C)CC2 (stereo not drawn)
inactive: [1] -5.9% | [2] 2.75% | [3] -7.45% | [4] -9.55% | [5] -6.5% | [6] -12.2%

C=CCOC(=O)/C=C/C
inactive: [1] 7% | [2] 2.7% | [3] -4.05% | [4] -11.3% | [5] -2.55% | [6] -1.35%

COC(=O)N1C(C#N)=CCc2ccccc21
inactive: [1] 26.4% | [2] 31.2% | [3] 16.9% | [4] -6.25% | [5] 3.8% | [6] 5.65%

Cc1c(Cl)cccc1NC(=O)c1c(Cl)c(Cl)c(Cl)c(Cl)c1C(=O)O
inactive: [1] 7.15% | [2] -1.35% | [3] 8.6% | [4] -31.7% | [5] 0.85% | [6] 14.1%

COc1ccc(C(C)(O)c2cc3ccccc3n2S(=O)(=O)c2ccccc2)cc1 (stereo not drawn)
inactive: [1] -8.95% | [2] -12.3% | [3] -0.9% | [4] -14.3% | [5] 0.75% | [6] 18.4%

c1ccc(Cc2ncc(-c3ccccc3)cc2-c2ccccc2)cc1
inactive: [1] -19.4% | [2] -14.8% | [3] 3.1% | [4] 3.65% | [5] 7.3% | [6] 4.2%

CCN(CC)Cc1cc(Nc2ncnc3sc(C)c(C)c23)ccc1O
inactive: [1] 9.05% | [2] 9.95% | [3] 1.3% | [4] -13.2% | [5] -10.3% | [6] -15.7%

Cc1ccc(SCC(=O)O)c(C)c1
inactive: [1] 27.1% | [2] 17.9% | [3] 18.1% | [4] 14% | [5] 7.65% | [6] -13.5%

O=C1CCC2(C=Nc3ccccc32)C2Cc3ccccc3N12 (stereo not drawn)
inactive: [1] -27.3% | [2] -11.8% | [3] -6.8% | [4] 3.75% | [5] 8.05% | [6] -29.7%

O=c1ccc2c(-c3ccccc3O)c3ccc(O)cc3oc-2c1
active: [1] 91.8% | [2] 78.4% | [3] 85% | [4] 86.9% | [5] 88.5% | [6] 95.5%

CC(=O)C1C(=O)C(=O)N(CCN2C(=O)C(=O)C(C(C)=O)C2=O)C1=O (stereo not drawn)
inactive: [1] -12.4% | [2] -0.8% | [3] 0.95% | [4] -26.2% | [5] -5.9% | [6] 0.75%

CCC(C(=O)O)C(=O)O.[NH-]CC1CCCC[N-]1.[Pt+2]
inactive: [1] 7.7% | [2] -3.6% | [3] 2.55% | [4] 7.95% | [5] -39.5% | [6] -34.7%

N#CCCn1nc(SCc2ccccc2)c(=O)[nH]c1=O
inactive: [1] -2.6% | [2] 0.3% | [3] 7.65% | [4] 6.3% | [5] -1.65% | [6] 7.85%

Cc1ncc(CN2CSC(CCO)C2C)c(N)n1 (stereo not drawn)
inactive: [1] 32.6% | [2] 8.4% | [3] 27.2% | [4] 16.8% | [5] 17.4% | [6] 43.1%

CN1CCC2(CC1)C(=O)N(N1CCCCCC1)C(=O)N2c1ccccc1
inactive: [1] 26.2% | [2] 4.85% | [3] -0.95% | [4] 4.5% | [5] 4% | [6] 15.5%

O=c1c(Br)nn(C(c2ccccc2)c2ccccc2)c(=O)n1C(c1ccccc1)c1ccccc1
inactive: [1] 23.1% | [2] 2.25% | [3] 10.1% | [4] 15.8% | [5] 3.6% | [6] 13.1%

Oc1ccccc1-c1cc(-c2ccccc2)nc(NCCCCNc2nc(-c3ccccc3)cc(-c3ccccc3O)n2)n1
inactive: [1] -5.05% | [2] -3.95% | [3] -14.7% | [4] -21.8% | [5] -1.75% | [6] -2.65%

O=C(Cc1cc2c(cc1[N+](=O)[O-])OCO2)c1c[nH]c2ccc(Br)cc12
inactive: [1] 6.45% | [2] -3.9% | [3] 19.6% | [4] 18.5% | [5] -2.2% | [6] 7.55%

Nc1ncnc2c1nnn2C1C=CC(COS(N)(=O)=O)C1 (stereo not drawn)
inactive: [1] 12.2% | [2] 3.75% | [3] 3.7% | [4] -6% | [5] 8.25% | [6] 18.6%

CCCOc1cncc(C)n1
inactive: [1] 8% | [2] 19.1% | [3] -3.75% | [4] -3.85% | [5] 13.6% | [6] 9.95%

Cc1cc(=O)[nH]c2c(C)cccc12
inactive: [1] 4% | [2] 28.2% | [3] 11.8% | [4] -4.5% | [5] -0.4% | [6] 16.6%

CC(=O)Nc1ccc(N=Nc2c(C)nn(C(=N)N)c2C)cc1
inactive: [1] -5.45% | [2] -8.55% | [3] 0.45% | [4] 0.6% | [5] -4.2% | [6] 9%

O=C1/C(=C/c2ccco2)CC/C1=C\c1ccco1
inactive: [1] 23.4% | [2] 15% | [3] 29% | [4] -18.1% | [5] 14.1% | [6] 44.5%

C/C=C/C(=O)OCCc1ccccc1
inactive: [1] 21.8% | [2] 3.4% | [3] 3.75% | [4] -5.5% | [5] 12.8% | [6] 27.5%

Cc1cc(=O)[nH]c2cc(O)c(C(=O)O)cc12
inactive: [1] -2.95% | [2] 3.7% | [3] -0.3% | [4] -54.5% | [5] 1.6% | [6] -8.15%

C=CCOc1cc2c(cc1C(C)c1ccc(OC)cc1)OCO2 (stereo not drawn)
inactive: [1] 12.3% | [2] 0.75% | [3] 5.95% | [4] -10.3% | [5] 14.5% | [6] -0.6%

CC1(O)CC(C(F)(F)F)(C(F)(F)F)OC1=O (stereo not drawn)
inactive: [1] -20.9% | [2] -42.7% | [3] -7.75% | [4] -28.9% | [5] -2.25% | [6] -13.9%

C/C=C(\Cl)C=O
inactive: [1] 12.4% | [2] 5% | [3] -22.9% | [4] -9.7% | [5] 3.5% | [6] 11.2%

Cc1c(-c2nnc(-c3ccccc3)o2)c(=O)n(-c2ccccc2)n1C
inactive: [1] -7.3% | [2] -6.6% | [3] -30.2% | [4] -27.1% | [5] -26.1% | [6] -21.6%

Cc1ccc(N=Nc2ccc(N)cc2C)c(S(N)(=O)=O)c1
inactive: [1] 40.3% | [2] 4.05% | [3] 51.3% | [4] 5.05% | [5] 61.8% | [6] 49%

CC(C)=CCC/C(C)=C/COC(=O)N(c1ccccc1)c1ccccc1
inactive: [1] 5.95% | [2] -0.1% | [3] 3.9% | [4] -47% | [5] 3.6% | [6] -1.15%

CCN(CC)Cc1cc(Nc2nc(/C=C/c3ccccc3)nc3ccccc23)ccc1O
inactive: [1] 4.05% | [2] -37.5% | [3] -3.25% | [4] 13.9% | [5] -6.7% | [6] -14.6%

CN1C=CC(=Cc2ccccc2)C=C1
inactive: [1] 3.3% | [2] 5.85% | [3] -6.45% | [4] -25% | [5] -10.8% | [6] 1.4%
